Screening data from PubChem BioAssay.
An excerpt weighted towards active compounds, which were near 5.4% of everything screened.
CSC inhib: blocks cancer stem cells; cancer stem cell-like cells viability, luminescence; inhibition, % at 7.5 µM; actives 1.1% (n = 300,000); AID 2717; in the data active = inhibition above about 75%; tested in HMLE shEcad cells
PP1 inh: PP1-alpha (human) inhibition in PP5 counter-screen. AID 2235. inhibition, % at 6.7 µM. actives 0.9% (n = 320,000). purified PP1alpha, OMFP fluorescence. P62136;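 active = inhibition above the mean inhibition of all tested compounds plus 3 SD, computed separately for each screening campaign, cut at about 15% in these data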
Target sequence (P62136 whole entry, looked up): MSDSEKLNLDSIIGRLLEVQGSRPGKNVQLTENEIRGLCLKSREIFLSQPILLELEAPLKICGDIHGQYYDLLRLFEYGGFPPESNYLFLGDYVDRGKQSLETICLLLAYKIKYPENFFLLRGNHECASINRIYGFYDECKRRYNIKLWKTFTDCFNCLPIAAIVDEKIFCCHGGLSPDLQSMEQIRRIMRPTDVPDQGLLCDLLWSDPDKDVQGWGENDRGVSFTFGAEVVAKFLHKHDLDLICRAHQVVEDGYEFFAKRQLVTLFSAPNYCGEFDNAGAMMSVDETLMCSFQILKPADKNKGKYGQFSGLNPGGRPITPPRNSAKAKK
Calb FLC: affects C. albicans growth with fluconazole. C. albicans CaCi-2 (fluconazole-resistant clinical isolate) + fluconazole, Alamar Blue growth, 48 h. growth inhibition, % (test concentration not listed). actives 0.57% (n = 300,000);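 active = growth inhibition above about 58% in most replicates, limit read from the data, passing the limit was not always enough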;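 also: all wells also contain fluconazole at 8 µg/ml as a sub-toxic cotreatment; 0% = median of DMSO wells and 100% = median of geldanamycin control wells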
PP5 primary: inhibitors of human protein phosphatase 5 (PP5); P53041; purified PP5c, OMFP substrate fluorescence; inhibition, % at 6.7 µM; actives 0.18% (n = 320,000); AID 1987;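 active = inhibition above the campaign's mean inhibition across all tested compounds plus 3 SD, cut at about 9.5% in these data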;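 also: 0% = DMSO only and 100% = 100 µM cantharidin control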
ALR inh: human ALR oxidase inhibition via reduced H2O2; P55789; actives 3.8% (n = 290,000); AID 485317; inhibition, % (concentration not given with the values); purified ALR, DTT oxidation, H2O2 HRP-luminol luminescence;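 active = mean replicate inhibition above about 79%, with every replicate also reaching it, limit read from the data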
Target sequence (P55789 whole entry, looked up): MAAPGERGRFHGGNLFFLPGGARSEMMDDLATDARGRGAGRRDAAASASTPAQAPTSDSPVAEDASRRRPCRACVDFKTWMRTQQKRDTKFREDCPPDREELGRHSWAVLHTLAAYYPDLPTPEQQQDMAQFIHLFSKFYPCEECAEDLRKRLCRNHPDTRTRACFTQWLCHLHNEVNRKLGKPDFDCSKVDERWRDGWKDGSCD
* hit, by the source's call; . = no result shown.

SMILES	CSC inhib	PP1 inh	Calb FLC	PP5 primary	ALR inh
CC(C)(C)C(=O)NC1=NCCS1	-1.8	0.9	-5.5	2.3	100.2*
CC(C)C1=CC(=Nc2ccc(S(N)(=O)=O)cc2)C=C(C(C)C)C1=O	-18.9	.	0.4	.	98.8*
CCOC(=O)/C(C#N)=C\c1cn(C)c2ccccc12	.	3.5	2.1	1.1	3.4
CCOC(=O)c1ccc(CC(=O)c2oc3cc(O)ccc3c2C)o1	-10.0	-1.4	10.3	0.7	90.4*
CCn1c(CN(C)c2ccccc2)nc2ccccc21	11.7	1.9	-5.9	1.8	98.5*
CC1(C)CC(CCNC(=O)c2ccc(-n3cnnn3)cc2)CC(C)(C)N1	1.6	-0.9	-4.9	1.2	.
Cc1[nH]c2ccccc2c1Cc1n[nH]c(=S)o1	-10.7	-2.4	-0.6	-1.9	96.1*
Cc1cccc(NC(=S)N/N=C(\c2ccccc2)C(C)C)c1	11.4	0.8	101.8*	3.6	-27.7
CCOC(=O)/C(=N\Nc1cccc(C(F)(F)F)c1)N1CCOCC1	82.9*	-0.1	114.3*	0.6	48.8
COc1ccc(Oc2ccc(N/C=C3/CCCC3=O)cc2)cc1	-14.6	1.6	-16.6	1.7	.
Cc1cc(NC(=O)CSc2c(C)[nH]c3ccccc23)no1	-5.5	0.4	-0.6	5.2	94.8*
COc1cccc(CNc2ccc(N3CCCCC3)cc2)c1OC	4.7	-1.7	.	3.0	96.5*
Cc1cc(NC(=O)CSc2nc(C)c(C)n2CC(C)C)no1	-14.7	.	.	.	92.7*
CCOc1ccc(CNc2ccc(N3CCCC3)cc2)cc1	4.3	15.7*	1.5	1.1	51.0
CCN1c2ccccc2NC2C1C(C(C)=O)C(=O)N2c1ccc(Cl)cc1 (stereo not drawn)	3.0	4.9	19.3	1.9	-32.4
Fc1ccc(N2CCN(C(=S)NCC3CCCO3)CC2)cc1 (stereo not drawn)	-6.4	0.2	12.1	-0.8	98.7*
C/C(=N\Nc1nc(C)cc(C)n1)c1ccc(C)o1	-2.5	1.2	22.5	-0.5	91.0*
O=C(O)c1cccc(NC(=O)c2cccc(S(=O)(=O)Nc3cccc([N+](=O)[O-])c3)c2)c1	-8.5	-1.6	3.1	0.6	75.7*
CC(C)C(NS(=O)(=O)c1cccs1)C(=O)N1CCc2ccccc2C1 (stereo not drawn)	-19.3	5.1	0.6	3.3	1.8
CCCc1n[nH]c(=O)c2c1nnn2Cc1ccccc1	-13.1	-1.1	1.3	1.8	-6.2
O=c1c2ccccc2nc2c3ccccc3c(NCc3ccco3)nn12	-3.5	2.1	-1.1	-0.8	90.8*
O=C(c1ccc(Cl)cc1)c1nnc(-c2ccncc2)o1	-0.1	1.4	1.9	1.8	-1.7
COc1cc(NC(=S)NCc2cccnc2)c(OC)cc1Cl	-13.8	-3.7	-1.4	3.9	.
CN(C)c1cccc(C(=O)NCc2ccccc2Cl)c1	-11.5	-0.8	-17.7	1.8	10.6
CN1CCN(C(=O)CN(Cc2ccccc2)S(C)(=O)=O)CC1	-16.3	-2.0	-28.4	1.1	-6.5
SMILES	CSC inhib	PP1 inh	Calb FLC	PP5 primary	ALR inh
COc1ccc2ccc3c(c2c1)N=CC1(O3)N(C)c2ccccc2C1(C)C (stereo not drawn)	17.2	3.2	45.6	1.9	-15.8
CCN(CCCNC(=O)c1ccc(N2CCCC2=O)cc1)c1cccc(C)c1	17.3	2.6	0.4	1.2	90.3*
O=C(NCc1ccncc1)C(=O)NCC(c1ccco1)N1CCN(c2ccc(F)cc2)CC1 (stereo not drawn)	0.4	-3.8	-9.1	1.4	94.2*
CCCCNC(=O)c1ccc(CS(=O)(=O)c2ccc(OC)cc2)o1	0.0	2.8	-0.1	-0.3	.
Cc1ccc(NC(=O)c2nnn(CC(=O)Nc3ccc4c(c3)OCO4)c2N)cc1C	-5.6	8.9	8.6	0.5	-1.9
CCOC(=O)N1CCN(c2cc3[nH]c(=S)[nH]c3cc2F)CC1	-12.9	3.5	6.7	-0.4	90.4*
CCOC(=O)/C=C1\NC(C)(C)Cc2cc(OC)c(OC)cc21	.	0.0	1.5	1.5	10.0
COc1ccc(N(CCC(=O)Nc2ccccc2F)S(=O)(=O)c2ccc(C)cc2C)cc1	7.9	-1.8	-4.8	2.0	.
CCOc1ccc(OCCN2CCCCC2)cc1	12.9	3.6	6.8	2.8	.
N#C/C(=C(\O)Cc1ccccc1)c1nc2ccccc2[nH]1	-7.9	-1.8	-4.1	-1.2	4.8
COc1cccc(NC(=O)CSc2cccc[n+]2[O-])c1	1.5	.	.	.	-14.1
COc1ccc(C(=O)CSc2nnc(CN3CCCCC3)n2-c2ccc(Cl)cc2)cc1OC	140.1*	2.3	24.7	1.4	-17.1
Cc1nc(S/C(=C/c2ccc(-c3ccc(Cl)cc3)o2)C(=O)O)n[nH]1	19.3	10.5	-3.5	1.0	24.1
CCCN(Cc1ccc(N(CC)CC)cc1)CC1CC1	.	-1.5	-2.1	-0.1	98.4*
Cc1ccc(Nc2nc(CSc3nnc(-c4ccncc4)n3C)cs2)cc1	-3.5	1.3	-0.7	-1.4	41.6
COc1ccc(OCCSc2nnc3c(Cl)cc(Cl)cn23)cc1	-11.3	2.3	-0.3	0.8	-7.2
Oc1ccc(-c2csc(-c3ccccc3)n2)cc1O	.	-2.9	-49.5	2.9	98.9*
COc1ccc(OCc2nnc(SC3CCOC3=O)n2-c2ccccc2)cc1 (stereo not drawn)	-2.8	-1.1	9.8	-0.8	-4.5
Cc1ccsc1-c1nc(CSCC(=O)NCc2ccc3c(c2)OCO3)c(C)o1	28.0	4.3	-2.6	0.7	98.9*
Cc1sc2nc(COC(=O)c3cccc(OC(F)F)c3)[nH]c(=O)c2c1C	5.9	3.2	2.6	1.2	-7.4
CC(=O)SC(C[N+](=O)[O-])c1cn(C(C)=O)c2ccccc12 (stereo not drawn)	-2.3	-1.5	111.6*	0.0	100.1*
COc1cccc(NC(=O)CSc2nnc(-c3ccco3)c(-c3ccco3)n2)c1	-14.5	9.8	-1.0	2.8	98.8*
Cc1nc(-c2ccc(O)c(O)c2)cs1	5.1	-4.6	-16.3	7.8	99.5*
COc1cccc(OCC(=O)Nc2cc(NC(=O)COc3cccc(OC)c3)cc(C(=O)O)c2)c1	-16.4	8.1	4.0	0.5	99.1*
CCn1c(C)cc(/C=C2/SC(=S)N(CC(=O)O)C2=O)c1C	-3.1	-0.6	0.5	0.4	99.1*
CC(C)(C)C(=O)N=C1SC2CS(=O)(=O)CC2N1c1ccc2c(c1)OCO2 (stereo not drawn)	-7.3	-0.4	-12.1	2.0	-22.0
Cc1cccc(OCC(=O)Nc2ccc(CN3CCOCC3)cc2)c1C	10.3	-2.9	7.5	2.8	0.6
Oc1c(Br)cc(Br)cc1/C=N/NC(=S)N[C@H]1CC2C=CC1C2 (stereo partly drawn)	101.8*	16.6*	-8.1	3.3	-0.4
